Data published in PubChem BioAssay (NCI).
The panel holds about 83,000 compounds, 20% with a hit somewhere; the sample as a whole holds those more often.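 Plates (96-well) were seeded with cells, treated with compound at one concentration, and incubated for 48 hours before percent growth was determined.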 The source made the active and inactive calls. How the source made its calls: active means growth percent below 10; inactive means the rest.

Legend:
Experiment in all cases: NCI-60 one-dose screen, 48 h (100 = growth as untreated, 0 = no growth, -100 = all killed)
Conditions in all cases: 10 µM unless noted
[1] = system: T-47D breast
[2] = system: BT-549 breast
[3] = system: MDA-MB-435 melanoma
[4] = system: SW-620 colon
[5] = system: MCF7 breast
[6] = system: HCT-116 colon
[7] = system: HCC-2998 colon
[8] = system: KM12 colon

Measured: growth

Clc1ccc(-c2nc(-c3c[nH]c4ncccc34)cs2)cc1
inactive: [1] 62.4% [100 µM] | [2] 47.2% [100 µM] | [3] 89.2% [100 µM] | [4] 74.3% [100 µM] | [5] 66.7% [100 µM] | [6] 38.6% [100 µM] | [7] 90.2% [100 µM] | [8] 76.1% [100 µM]

COc1cc(N2C(=O)[C@H](c3ccccc3)C2c2ccc(SC)cc2)cc(OC)c1OC (stereo not given in full)
active: [2] -6.28% | [3] -23.7% | [5] 6.93% | [6] 0.933%
inactive: [1] 61.9% | [4] 25.2% | [7] 12.6% | [8] 10.2%

O=C1C(Cl)=C(NCCN2CCOCC2)C(=O)c2ncccc21
inactive: [3] 102% | [7] 31.8% | [8] 62.9%
active: [1] -40.8% | [2] -91.5% | [4] -29.5% | [5] -50% | [6] -51.9%

COc1ccc(C(O)c2cc3c(N)c(C(=O)Nc4cccc(Cl)c4)sc3nc2C)cc1 (stereo not given)
active: [3] 0.877% | [7] -19.9% | [8] 9.91%
inactive: [1] 42.2% | [2] 38.3% | [4] 27.1% | [5] 15.1% | [6] 10.3%

O=C(Cn1cc(CN2C(=O)c3ccccc3S2(=O)=O)nn1)Nc1cccc(Cl)c1
inactive: [1] 97% | [2] 133% | [3] 100% | [4] 102% | [5] 92.5% | [6] 98.8% | [7] 93.5% | [8] 104%

O=C1NC(=Nc2ccc(O)cc2)S/C1=C\c1cccs1
active: [3] -24.7%
inactive: [1] 32.5% | [2] 35.8% | [4] 27.2% | [5] 11.8% | [6] 32.9% | [7] 59% | [8] 13.9%

O=C(Nc1ncc(Cc2ccccc2Cl)s1)c1cccs1
inactive: [1] 56.1% | [2] 68.7% | [4] 58.6% | [5] 46.3% | [6] 58.1% | [7] 72.8% | [8] 29.3%
active: [3] 3.49%

Oc1c(Cl)cc(Cl)c2ccc(Cn3cc(-c4cccc(C(F)(F)F)c4)nn3)nc12
inactive: [1] 58.9% | [2] 75% | [3] 73.9% | [4] 28.7% | [5] 42.3% | [6] 14% | [7] 99.5% | [8] 100%

CCN1C(=O)N(CC)C2C1NN=C1SCC(=O)N12 (stereo not given)
active: [6] 9.44%
inactive: [1] 31.9% | [2] 102% | [3] 99.1% | [4] 73.7% | [5] 18% | [7] 105% | [8] 105%

CCc1ccc(CCC(=O)Nc2ncc(Cc3ccc(Cl)cc3)s2)o1
inactive: [1] 37% | [2] 61.3% | [4] 18.6% | [5] 20% | [6] 29.3% | [7] 46.9% | [8] 21.6%
active: [3] -64.3%

CN1CCN(CCCOc2ccc3ncnc(Nc4ccc(Oc5cccc(F)c5)c(Cl)c4)c3c2)CC1
inactive: [1] 20.8% | [2] 90.4%
active: [3] -84.8% | [4] -71.9% | [5] 3.01% | [6] -63.6% | [7] -40% | [8] 6.17%

Cc1ncc(C(=O)Nc2ccc(CN3CCN(C)CC3)c(C(F)(F)F)c2)cc1C#Cc1cnc(N)c2ccncc12
active: [1] -37.3% | [3] -94% | [4] -59.5% | [5] -72% | [6] -87.6% | [7] -89.3% | [8] -70%
inactive: [2] 22.9%

CCCCn1sc(=O)n(Cc2ccc(CNC(=O)OCc3ccc4c(Cl)cc(Cl)c(O)c4n3)cc2)c1=O
inactive: [1] 62.8% | [2] 81.4% | [3] 69.6% | [4] 61% | [5] 63.5% | [6] 46.3% | [7] 98.7% | [8] 65.1%

CN1CCN(CCCOC(=O)c2c3c(n4ccccc24)C(=O)c2ncccc2C3=O)CC1
active: [3] -40.4% | [4] -57.2% | [5] -45.9% | [6] -29.5%
inactive: [1] 47.6% | [2] 24.9% | [7] 29.9% | [8] 17.5%

CC1(C)OC(=O)C(=Cc2cccc(Br)c2)C(=O)O1
inactive: [1] 92.7% | [2] 108% | [3] 108% | [4] 102% | [5] 102% | [6] 102% | [7] 113% | [8] 111%

CC(C)=CC(=O)N[C@@H]1CC2CCC3C(CC[C@@]4(C)C3CC[C@@H]4C(C)N(C)C)[C@@]2(C)C[C@@H]1O (stereo not given in full)
inactive: [1] 22.3% | [2] 66.1% | [3] 12.6% | [4] 28.2% | [5] 33.9% | [6] 27.1% | [7] 52% | [8] 38.2%

CCOc1ccc(/C=N\N=C\c2ccc(OCC)cc2)cc1
inactive: [1] 94.7% | [2] 87.7% | [3] 109% | [4] 52.8% | [5] 67.5% | [6] 45.5% | [7] 98% | [8] 98.1%

Cc1ccccc1OCC(O)COc1ccccc1C
inactive: [1] 88.7% | [2] 79.4% | [3] 94.6% | [4] 103% | [5] 90.7% | [6] 103% | [7] 573% | [8] 103%

O=c1[nH]cnc2c1C(c1ccc(Br)cc1)c1sc3c(F)cccc3c1O2 (stereo not given)
inactive: [1] 83.9% | [2] 99.1% | [3] 100% | [4] 90.6% | [5] 77.3% | [6] 98.9% | [7] 111% | [8] 88.8%

O=C(O)c1cn(C2CC2)c2cc(N3CCN(C(=O)N/N=C/c4ccccc4)CC3)c(F)cc2c1=O
inactive: [1] 91.4% | [2] 92.6% | [3] 106% | [4] 110% | [5] 97.3% | [6] 108% | [7] 99.9% | [8] 94.8%

O=C1OCC2=C1C(c1cccc(F)c1)c1cc3c(cc1N2CCO)OCO3 (stereo not given)
active: [3] -0.149%
inactive: [1] 21.3% | [2] 32.8% | [4] 15.8% | [5] 20% | [6] 18.2% | [7] 77% | [8] 25.3%

C/C(C=O)=C\c1ccc2c(c1)OCO2
inactive: [1] 117% | [2] 114% | [3] 107% | [4] 118% | [5] 102% | [6] 108% | [7] 108% | [8] 110%

COc1cc2cc(Oc3ccc(NC(=O)Nc4ccccc4)cc3)c(C)nc2cc1OCCN1CCCCC1
inactive: [1] 88% | [2] 86.8% | [3] 61.8% | [4] 70.3% | [5] 31.9% | [6] 11.1% | [7] 73% | [8] 42.4%

CCOC(=O)NN1CC(O)=C(c2nc(-c3ccc(Br)cc3)cs2)C1=N
inactive: [1] 94.2% | [2] 116% | [3] 103% | [4] 107% | [5] 103% | [6] 132% | [7] 113% | [8] 118%

O=C(c1ccc(Cl)cc1Cl)N1c2ccccc2Sc2ccccc21
inactive: [1] 67.3% | [2] 54.6% | [3] 47.9% | [4] 38.3% | [5] 52.4% | [6] 22.8% | [7] 64.6% | [8] 49.8%

CCN1CCN(CC(=O)Nc2nc3ccc(NCc4ccc(Br)cc4)cc3s2)CC1
inactive: [1] 48.1% | [2] 85.7% | [5] 10.3% | [6] 17.8% | [7] 62.6% | [8] 52.8%
active: [3] -6.35% | [4] 5.94%

COc1cc(Nc2ncccc2NC(=O)c2cn(Cc3cccc(Oc4ccccc4)c3)nn2)cc(OC)c1
inactive: [1] 65% | [2] 85.5% | [4] 86.1% | [5] 49.3% | [6] 91.1% | [7] 71.6% | [8] 62.2%
active: [3] -6.08%

C#CC#CC#CC#CC#CC#CC#CC#CCC1OCC(COC(=O)O[C@@H](C(=O)O[C@H]2C[C@@]3(O)[C@@H](OC(=O)c4ccccc4)[C@@H]4[C@]5(OC(C)=O)CO[C@@H]5C[C@H](O)[C@@]4(C)C(=O)[C@H](OC(C)=O)C(=C2C)C3(C)C)[C@@H](NC(=O)c2ccccc2)c2ccccc2)O1 (stereo not given in full)
active: [3] -73.5% | [6] 9.48% | [7] 1.97% | [8] 6.73%
inactive: [1] 36.6% | [2] 14.5% | [4] 24.1% | [5] 16.1%

Cc1ccc(Nc2nc(-c3ccc(F)cc3)c(C#N)c(=O)n2C)cc1
inactive: [1] 35.5% | [2] 52.8% | [3] 74.7% | [4] 68.9% | [5] 56.1% | [6] 53.4% | [7] 86.2% | [8] 87.7%

Cc1c2ccccc2nc2c1ccc1cccnc12
inactive: [1] 35.1% | [2] 96.3% | [3] 83% | [4] 93% | [5] 21.7% | [6] 56.2% | [7] 87.3% | [8] 78.2%
